Measurements from PubChem BioAssay AID720690 (Broad Institute, 2013).
Measured potencies and affinities stand elsewhere. Calls of active or inactive are those of the source.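 Rule for the calls: active = every repeat run showing a signal drop whose fitted half-maximal concentration is at most twice the top tested concentration; inconclusive = repeat runs disagree, or flat partial drop, or poor fit; inactive = the rest.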

assay: general mammalian cell viability loss – activator set, cherry-pick, cytotoxicity control for miR-122 modulator project, dose response (AID 720690); conditions: HEK293T viability, CellTiter-Glo luminescence, 48 h; series mostly up to 26 µM

Row | Structure (SMILES) | outcome
1 | CCC(=O)N1C[C@H]2[C@@H](c3ccccc31)[C@H](CO)N2C(=O)Nc1ccccc1F | inactive
2 | C[C@@H]1CN([C@H](C)CO)S(=O)(=O)c2ccc(C#CC3(O)CCCC3)cc2O[C@@H]1CN(C)C(=O)c1cccnc1 | inactive
3 | CCCC(=O)Nc1ccc2c(c1)C(=O)N(C)[C@@H]1CC[C@H](CC(=O)NCCOC)O[C@H]1CO2 | inactive
4 | CN1C(=O)c2cc(NC(=O)c3cccc(F)c3)ccc2OC[C@@H]2O[C@@H](CC(=O)O)CC[C@H]21 | inactive
